Results on 3 compounds are retold here after PubChem BioAssay.

A word on the inhibition: it is the drop in the measured response relative to a control, in per cent.

“And” between values parts separate entries of the source, which are not always exact repeats. Equal entries are not always repeated. The source made the active and inactive calls.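 Rule for the calls, unless noted: active = compounds whose cell count with miR-34 switched on is under 0.7 times the count with it off; inactive = the rest.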

Assay [1] can be described thus: sensitizers of A549 cells to miR-34 induction, primary screen, imaging, A549 dox-inducible miR-34, nuclei and caspase counts (AID 1347080). Conditions: A549 miR-34 inducible, Hoechst nuclei count, 48 h.
The nature of assay [2]: survival rescue of mitochondrial mutant cells in low glucose, primary screen, MELAS cybrids, Rieske KO mouse fibroblasts, CellTiter-Glo (AID 1508586;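 active = mean z-score across replicates of 1.96 or higher in either the MELAS or the Rieske mutant cell line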;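 note: z relative to plate mean and SD of compound and empty wells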). A general note: ATP-based viability assays read luminescence as a measure of living cells.
Assay [3] concerns the target NAD(+) hydrolase SARM1 (Homo sapiens) (UniProt Q6SZW1). As to the kind of experiment: SARM1 TIR NADase inhibitors, cell lysate, NAD-Glo luminescence (AID 1508614;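 active = compound whose remaining NAD level is above about 45 nM, limit read from the data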;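 note: higher remaining NAD means stronger inhibition of SARM1 NADase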). Conditions: SAM-TIR HEK293T lysate NADase, at 1 µM, stronger effect = higher value.
Assay [4] concerns the target Mitogen-activated protein kinase 7 (Homo sapiens) (UniProt Q13164). As to the kind of experiment: ERK5 transactivation activators in reporter cells, primary screen, cell-based, HTS (AID 1508626;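 active = luciferase signal above three times the same-plate solvent-only control wells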;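 note: luciferase driven by Gal4-ERK5 fusion binding five Gal4 sites before minimal TATA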). The conditions noted are these: HeLa Gal4-ERK5 transactivation, 18 h, at 5 µM, stronger effect = higher value.
Assay [5] is described as follows: viability rescue of complex I mutant cybrids, primary screen, cell-based, galactose medium, ATP luminescence (AID 1645843;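 active = z-score of at least 1.8 in each of two replicates, scored against plate mean and spread of sample wells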;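 note: positive z means more ATP and so rescue of galactose-driven cybrid death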). The conditions noted are these: complex I mutant cybrid cells, 72 h, stronger effect = higher value.
The nature of assay [6]: LFS_MB_P medulloblastoma growth inhibition, cell-based, chromothripsis tumors, cisplatin or BGB combos (AID 1671449; in the data active = inhibition above about 80%;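 note: cells exposed for 96 hours; 0% = vehicle DMSO and 100% = killing by high DMSO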). The conditions noted are these: LFS_MB_P medulloblastoma cells.
A short description of assay [7]: HDN33 neuroblastoma growth inhibition, cell-based, chromothripsis tumors, cisplatin or BGB combos (AID 1671450; in the data active = inhibition above about 80%;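 note: cells exposed to compound for four days; 0% = vehicle DMSO and 100% = cell killing by high DMSO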). The conditions noted are these: HDN33 neuroblastoma cells, stronger effect = higher value.
Assay [8] in a line: ICB984 medulloblastoma cell growth inhibition, synergistic combos for chromothripsis tumors, cisplatin or BGB combos (AID 1671451; call rule not given here;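 note: cells exposed for 96 hours before readout; 0% = vehicle DMSO and 100% = killing by high DMSO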). Conditions: ICB984 medulloblastoma cells, drug combinations, stronger effect = higher value.
Assay [9] can be described thus: LFS_MB_1R medulloblastoma cell growth inhibition, synergistic combos for chromothripsis tumors, cisplatin or BGB combos (AID 1671452; in the data active = inhibition above about 80%;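 note: cells exposed for 96 hours before readout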). Conditions: LFS_MB_1R medulloblastoma cells, stronger effect = higher value.
The nature of assay [10]: HTB85 osteosarcoma cell growth inhibition, synergistic combos for chromothripsis tumors, BGB or cisplatin IC20 combos (AID 1671453; in the data active = inhibition above about 80%;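 note: cells exposed for 96 hours before readout; 0% = vehicle DMSO and 100% = high DMSO killing control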). Conditions: HTB85 osteosarcoma cells, drug combinations, stronger effect = higher value.
Assay [11] can be described thus: CRL2098 osteosarcoma cell growth inhibition, synergistic combos for chromothripsis tumors, BGB or cisplatin IC20 combos (AID 1671454; in the data active = inhibition above about 80%;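 note: cells exposed for 96 h before readout; 0% = vehicle DMSO and 100% = killing by high DMSO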). Conditions: CRL2098 osteosarcoma cells, drug combinations, stronger effect = higher value.
A short description of assay [12]: HD-MB03 medulloblastoma cell growth inhibition, synergistic combos for chromothripsis tumors, BGB or cisplatin IC20 combos (AID 1671455; in the data active = inhibition above about 83%;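 note: 0% = vehicle DMSO and 100% = high DMSO as cytotoxic control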). Conditions: HD-MB03 medulloblastoma cells, stronger effect = higher value.
Where [13] appears, read: stronger effect = lower value, cell number ratio, induced over uninduced.
Where [14] appears, read: measured here: relative caspase fold change +Dox/-Dox.
Where [15] appears, read: measured here: total cells with miR-34 induction, stronger effect = lower value.
[16] abbreviates: measured here: total cells without miR-34 induction.
[17] abbreviates: MELAS cybrid survival, CellTiter-Glo 48 h, stronger effect = higher value.
[18] abbreviates: Rieske KO mouse fibroblast survival, CellTiter-Glo 72 h.
Where [19] appears, read: measured here: combination with BGB IC40, at 0.05 µM.

NAD(+) hydrolase SARM1 (Homo sapiens), sequence (Q6SZW1 whole entry, looked up, the tested form may be a part): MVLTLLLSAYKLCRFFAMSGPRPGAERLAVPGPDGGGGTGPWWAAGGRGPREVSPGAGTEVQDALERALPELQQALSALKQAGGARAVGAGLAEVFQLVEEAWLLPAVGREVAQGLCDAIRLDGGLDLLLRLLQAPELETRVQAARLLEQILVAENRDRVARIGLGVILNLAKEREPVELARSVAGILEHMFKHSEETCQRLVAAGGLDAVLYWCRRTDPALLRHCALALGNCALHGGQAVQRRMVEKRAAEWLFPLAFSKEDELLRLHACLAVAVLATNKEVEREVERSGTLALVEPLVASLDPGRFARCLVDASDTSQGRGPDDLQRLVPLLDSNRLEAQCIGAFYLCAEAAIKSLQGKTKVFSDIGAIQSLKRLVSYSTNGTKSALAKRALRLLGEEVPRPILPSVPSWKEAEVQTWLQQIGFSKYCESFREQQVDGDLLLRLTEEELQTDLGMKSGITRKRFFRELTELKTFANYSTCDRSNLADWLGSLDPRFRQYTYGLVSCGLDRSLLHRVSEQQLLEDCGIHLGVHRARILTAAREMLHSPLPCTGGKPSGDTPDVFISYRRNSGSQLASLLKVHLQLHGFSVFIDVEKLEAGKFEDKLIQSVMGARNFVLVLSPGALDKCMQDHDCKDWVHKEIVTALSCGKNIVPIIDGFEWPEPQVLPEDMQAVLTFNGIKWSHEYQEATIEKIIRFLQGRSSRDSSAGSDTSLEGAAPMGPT
Mitogen-activated protein kinase 7 (Homo sapiens), sequence (Q13164 whole entry, looked up, the tested form may be a part): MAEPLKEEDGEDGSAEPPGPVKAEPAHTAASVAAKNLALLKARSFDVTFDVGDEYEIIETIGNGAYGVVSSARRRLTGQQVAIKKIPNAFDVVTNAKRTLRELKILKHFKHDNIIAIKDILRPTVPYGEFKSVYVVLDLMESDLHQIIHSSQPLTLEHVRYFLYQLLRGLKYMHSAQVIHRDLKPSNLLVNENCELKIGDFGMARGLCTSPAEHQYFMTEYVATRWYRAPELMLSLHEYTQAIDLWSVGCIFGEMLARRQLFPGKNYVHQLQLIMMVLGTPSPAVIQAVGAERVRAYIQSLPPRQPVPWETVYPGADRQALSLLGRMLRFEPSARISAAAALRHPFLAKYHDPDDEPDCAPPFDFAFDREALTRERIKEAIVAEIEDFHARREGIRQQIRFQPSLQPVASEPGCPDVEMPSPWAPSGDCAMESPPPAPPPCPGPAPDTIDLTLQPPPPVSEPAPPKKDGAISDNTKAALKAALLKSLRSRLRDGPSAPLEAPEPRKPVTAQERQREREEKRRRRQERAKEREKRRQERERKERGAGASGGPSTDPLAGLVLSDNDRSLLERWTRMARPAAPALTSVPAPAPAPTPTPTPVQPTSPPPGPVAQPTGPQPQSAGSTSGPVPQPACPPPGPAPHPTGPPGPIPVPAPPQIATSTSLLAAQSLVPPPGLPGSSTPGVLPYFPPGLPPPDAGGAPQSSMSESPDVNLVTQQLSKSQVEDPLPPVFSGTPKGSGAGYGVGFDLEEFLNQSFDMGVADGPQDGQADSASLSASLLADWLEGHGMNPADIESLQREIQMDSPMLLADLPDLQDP

With `Nc1ccc(C(=O)NCC(=O)O)cc1`, the fold change was 0.905 (inactive) and 0.867 (inactive) and 0.907 (inactive) in assay [1] (setting [13]); 1.12 and 0.765 and 3.35 in [1] (setting [14]). The cell count is 9600 and 8480 and 12000 in assay [1] (setting [15]); 10600 and 9780 and 13300 in [1] (setting [16]). The z-score in [2] (setting [17]) was -0.372 (inactive) and 0.514 (inactive); in [2] (setting [18]), -0.0832 and -0.331. For the same compound, the remaining NAD in [3] is 10 nM (inactive). The luciferase signal in assay [4] was 20 AU (inactive).

`CO[C@]12C[C@@H](COC(=O)c3cncc(Br)c3)CN(C)[C@@H]1Cc1cn(C)c3cccc2c13`: the fold change in assay [1] (setting [13]) is 0.861 (inactive) and 0.885 (inactive) and 0.895 (inactive); in [1] (setting [14]), 1.4 and 2.61 and 0.782. Also, the cell count was 8590 and 11400 and 9340 in assay [1] (setting [15]); 9980 and 12900 and 10400 in [1] (setting [16]). Besides, the z-score in [2] (setting [17]) is 0.949 (inactive) and 0.883 (inactive); in assay [2] (setting [18]), 0.302 and 0.698; in assay [5], 1.27 (inactive). The remaining NAD in assay [3] is 10 nM (inactive). The luciferase signal in [4] is 56 AU (inactive).

`CCN1CCN(c2cc3c(cc2F)c(=O)c(C(=O)O)cn3C2CC2)CC1`: the fold change in assay [1] (setting [13]) is 0.982 (inactive) and 0.836 (inactive) and 0.884 (inactive); in [1] (setting [14]), 1.31 and 5.17 and 1.41. Besides, the cell count is 8550 and 10100 and 9090 in assay [1] (setting [15]); 8710 and 12100 and 10300 in assay [1] (setting [16]). Moreover, the z-score is -0.903 (inactive) and 0.356 (inactive) in assay [2] (setting [17]); -0.808 and -0.546 in assay [2] (setting [18]); -0.045 (inactive) and 0.1 (inactive) in [5]. Besides, the remaining NAD in assay [3] was 10 nM (inactive). The luciferase signal in [4] was 144 AU (inactive). Further, the inhibition in [6] (at 0.5 µM, stronger effect = higher value) was -14.6% (inactive); in assay [6] (measured here: combination with BGB IC20, at 0.005 µM) it was -15.1%; in [6] (measured here: combination with BGB IC40, at 0.005 µM), -16%; in assay [6] (setting [19]), -15.4%; in [6] (measured here: combination with cisplatin, at 0.5 µM, stronger effect = higher value), -35.9%; in [6] (measured here: combination with cisplatin, at 5 µM, stronger effect = higher value), -7.57%. Moreover, the inhibition in [7] (BGB combo, at 5 µM) was -5.32%; in [7] (at 0.5 µM) it was -11.2% (inactive); in [7] (cisplatin combo, at 5 µM), 14%; in [7] (measured here: with BGB IC20 combination, at 0.5 µM), -32.1%; in assay [7] (measured here: with cisplatin IC20 combination, at 0.5 µM), 1.88%; in assay [7] (single agent, at 5 µM), -10.9%. For the same compound, the inhibition in [8] (BGB IC20 combo, at 0.005 µM) was -8.19%; in assay [8] (BGB IC40 combo, at 0.005 µM), -15.5%; in assay [8] (BGB IC40 combo, at 0.05 µM) it was -15.7%; in assay [8] (at 0.5 µM), -30.1% (inactive); in assay [8] (cisplatin combo, at 0.05 µM), -18.9%; in [8] (cisplatin combo, at 0.5 µM) it was -33.6%. The inhibition in assay [8] (cisplatin combo, at 5 µM) is 5.13%; in [8] (measured here: 5 uM single agent, at 5 µM), -24%; in assay [9] (at 0.5 µM), -17.4% (inactive); in [9] (setting [19]), -29.3%; in [9] (measured here: combination with cisplatin, at 0.5 µM) it was -5.5%; in assay [9] (measured here: combination with cisplatin, at 5 µM), -5.5%. In addition, the inhibition is 4.78% (inactive) in assay [10] (at 0.5 µM); -19% in assay [10] (measured here: with BGB IC20, at 0.5 µM); -4.03% in assay [10] (measured here: with BGB IC20, at 5 µM); 19.5% in assay [10] (measured here: with cisplatin IC20, at 0.5 µM); -34% in [10] (measured here: with cisplatin IC20, at 5 µM); -31.7% in [10] (single agent, at 5 µM). Besides, the inhibition in assay [11] (at 0.5 µM) is -28.3% (inactive); in [11] (measured here: combination with BGB at IC20, at 0.5 µM), -35.5%; in assay [11] (measured here: combination with cisplatin at IC20, at 0.5 µM), -26.8%; in assay [12] (at 0.5 µM), -4.62% (inactive); in assay [12] (measured here: combo with BGB at IC20, at 0.5 µM), -3.92%; in [12] (measured here: combo with cisplatin at IC20, at 0.5 µM), -4.26%.
